Screening data from PubChem.
HCV inhibitor: blocks hepatitis C virus; Huh7.5.1 HCVcc-Cre infection, luciferase reporter, 44 h; Potency, µM (highest dose often 41.8 µM), inactives show top-dose activity change, negative = inhibition, usual class: inhibitors; 3.4% of 340,000 active; AID 651820; active means well fitted inhibition curve with a large enough effect; inconclusive means small, poorly fitted or top-dose-only effect, or another doubt; inactive means no such curve, though single readings can be large or run the other way; further: potency means the concentration at half of the fitted maximal effect
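Cells seeded at 1,000/well and cultured 4 h, then compounds added followed by HCVcc-Cre virus (~0.5 moi). After 44 h further culture, luciferase substrate was added, plates held 15 min at room temperature, and luminescence read for 15 sec.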
MARV entry inh: blocks Marburg virus binding to or entry into cells; 1.8% of 300,000 active; Potency, µM (highest dose often 37.8 µM), for the others: at the top dose activity change, negative = inhibition, most hits filed as inhibitors; AID 540276; Marburg virus pseudotyped entry inhibition, cell reporter; calls by dose curve; tested in HEK293 cells; further: potency means the concentration at half of the fitted maximal effect
HCMV inh: inhibitors of human cytomegalovirus; 4.5% of 410,000 active; HFF cells, HCMV-luciferase reporter, 72 h; stronger effect = lower value; activity change, negative = inhibition, % at 57.5 µM; in the data active means activity change below about -60%; inconclusive means no clear call, values can overlap the other calls; inactive means above about -39%
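Two-dose cell screen: HFF monolayers treated with compounds and infected with luciferase-expressing HCMV at 1 PFU/cell, 72 h at 37C, then lysed for luciferase measurement.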
VACV Venus inh: vaccinia inhibition (Venus reporter); 0.46% of 330,000 active; Potency, µM (highest dose often 36.5 µM), without a hit: top-dose activity change, negative = inhibition, actives largely listed as inhibitors; AID 720580; Vaccinia virus Venus reporter expression, fluorescence; calls by dose curve; tested in A549 cells; further: potency means the concentration at half of the fitted maximal effect; nearly all actives have a fitted effect of over 30% in size
LASV entry inh: inhibitors of Lassa virus binding or cell entry; AID 540256; Lassa virus pseudotype entry inhibition, cell reporter; 1.2% of 300,000 active; Potency, µM (titrated, usually from 37.9 µM), for inactives: top-dose activity change, negative = inhibition, most hits filed as inhibitors; calls by dose curve; tested in HEK293 cells; further: potency means the concentration at half of the fitted maximal effect; nearly all actives have a fitted effect of over 50% in size
VACV mCherry inh: inhibitors of vaccinia virus infection (mCherry reporter signal); 0.63% of 310,000 active; Potency, µM (top dose mostly 36.5 µM), for the others: at the top dose activity change, negative = inhibition, most hits filed as inhibitors; Vaccinia virus mCherry reporter infection, fluorescence; AID 720579; calls by dose curve; tested in A549 cells; further: potency means the concentration at half of the fitted maximal effect; nearly all actives have a fitted effect of over 35% in size
* = called active by the depositor; i = inactive; ? = inconclusive; · = not tested or not shown; [ ] = dose if it differs, or a comment. An excerpt weighted towards active compounds, which were near 7.8% of everything screened. On the % scale 0 is the no-effect control and ±100 the full control effect.

SMILES	HCV inhibitor	MARV entry inh	HCMV inh	VACV Venus inh	LASV entry inh	VACV mCherry inh
CCN(CC)CCSc1nnc2c3cc(C)ccc3n(Cc3ccccc3)c2n1	13µM*	?	-85*	-5%[7.34 µM]	?	i[7.34 µM]
COC1=C[C@H](C(=O)NCCNC(C)=O)[C@@]2(C)Cc3ccccc3[C@@H]2CC1=O	·	-20%[14.2 µM]	·	·	?	·
C=CCC1(CC=C)CCCN1C(=O)c1cc(COc2cncc(Cl)c2)on1	·	·	5	·	·	·
CC1Cc2cc(S(=O)(=O)NCCc3ccc(Cl)cc3)ccc2N1C(=O)C1CCC1 (stereo not given)	·	·	-6	-8%	-22%[46.1 µM]	-20%
CCN(CC)c1ccc(-c2nc3cnccc3n2C)cc1	11µM*	?	11	-5%	-25%	·
COC(=O)C1=C(C)NC(=O)/C1=C\c1cc(C)n(-c2ccccc2)c1C	-15%	7.9µM*	-6	-4%	?	?
O=C(c1ccc2c(c1)N(Cc1ccc(F)cc1)C(=O)c1ccccc1S2(=O)=O)N1CCCCC1	·	-4%[46.1 µM]	43	-12%	-6%[46.1 µM]	-13%
Cc1ccc(C(=O)Nc2nc(-c3ccccn3)cs2)cc1S(=O)(=O)N1CCOCC1	5.6µM*	·	-97*	·	·	·
COC(=O)c1ccc(C(NC(=O)OCc2ccccc2)/C(F)=C/[C@@H](C)C(=O)NCc2ccc(-c3ccccc3)cc2)cc1 (stereo not given in full)	-13%[8.37 µM]	-14%	·	-8%	-16%	i
COc1ccccc1CCc1nnc(CCC(=O)NC(C)Cc2ccsc2)o1 (stereo not given)	0%	?	-28	1.8µM*	·	1.1µM*
C=C(C)C(=O)Nc1cccc(C2=NOC3(C2)C[C@@H](C(N)=O)N(C(=O)/C(C)=C/C)C3)c1 (stereo not given in full)	16%	·	-32	-14%	·	i
CC1CC(C)CN(C(=O)COC(=O)CN2C(=O)c3ccccc3C2=O)C1 (stereo not given)	3%	6%[46.1 µM]	-19	9%	-1%[46.1 µM]	-15%
COc1ccc(C(=O)Nn2c(SCC(=O)N3CCC(C)CC3)nc3ccccc3c2=O)cc1	-5%	1.6µM*	-62*	·	8.2µM*	·
C/C(=N/Nc1nc(C)cc(C)n1)c1ccc(Br)cc1	?	?	?	-13%	-10%[46.1 µM]	i
O=C(NCc1cccnc1)c1cccc(S(=O)(=O)N2CCCCC2)c1	-16%	-7%	-81*	-16%	10%	-6%
Cc1ccc(-c2noc(CCC(=O)NCCCN3CCN(c4cccc(Cl)c4)CC3)n2)cc1	11µM*	?	-26	?	?	·
O=C(N/N=C/c1ccccn1)c1ccc(Cl)cc1	7%	?	-97*	-21%	?	3.2µM*
COc1ccc(C(=O)NCC2Cc3cccc(-c4cncnc4)c3O2)c(OC)c1OC (stereo not given)	·	·	·	-18%	·	-24%
Cc1occc1-c1nnc(SCC(=O)Nc2ccccc2)n1Cc1ccccc1	-4%	?	-62*	-13%	-13%	-15%
CCCCNC(=O)CCCn1c(=O)c2ccccc2n(Cc2cccc(Cl)c2)c1=O	·	3%[46.1 µM]	-31	-18%	-3%[46.1 µM]	-23%
C=CCc1c(C)nc2c(OC)cccc2c1Cl	?	1%	-83*	-14%	6%	-8%
COc1ccc(C#Cc2c(-c3ccccc3OC)oc3ccccc23)cc1	·	·	-10	·	·	·
CCN(CC)CCNC(=O)c1ccc(NC(=O)c2cccc(S(=O)(=O)N3c4ccccc4CC3C)c2)cc1 (stereo not given)	11µM*	·	-28	·	·	·
CCc1ccc(S(=O)(=O)/N=C2\C=C(Nc3ccc(C(=O)O)cc3)C(=O)c3ccccc32)cc1	?	?	-98*	-6%	?	?
CCCC(=O)Nc1cc(C)c(NC(=O)c2ccncc2)cn1	7%	3%	-5	-4%	2.8µM*	-13%
COc1cc(/C=C(\C#N)C(=O)N2CCOCC2)ccc1OCc1ccccc1	-12%	26%[46.1 µM]	-16	-17%	·	-15%
CCOc1ccc(C(=O)Nc2ccc3oc(-c4ccc5ccccc5c4)nc3c2)cc1	·	·	-9	-21%	5%[46.1 µM]	-20%
CC1CCCN(S(=O)(=O)c2cc3c(cc2Cl)NC(=O)CO3)C1 (stereo not given)	·	·	0	-19%	-9%[46.1 µM]	-9%
CCOC(=O)C1=C(O)c2ccccc2C(=O)/C1=C\c1ccc(C)cc1	1%	?	·	i	?	448%
COc1cn(CC(=O)Nc2cc(C)ccc2C)c(CN2CCCCC2)cc1=O	·	·	-13	-12%	?	-11%
